Source: PubChem BioAssay AID485344 (National Center for Advancing Translational Sciences (NCATS), 2010)
The whole screen tested about 340,000 compounds, of which about 6,900 (2%) were called active. The sample holds actives, similar compounds and a random draw of the others, so the mix is not that of the screen. Values without a mark were called inactive. Rule as the data show it: active = inhibition above about 30%; inactive = below that, where a call was filed.

Molecular target: D(2) dopamine receptor (Homo sapiens) (UniProt P14416)
Experiment: HTS Assay for Allosteric Antagonists of the Human D2 Dopamine Receptor: Primary Screen for Antagonists; also: 0% is about no effect
Details: HEK293 TREx D2 cells, calcium flux, dopamine EC80; at 10 µM; stronger effect = higher value
Procedure, shortened: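 In this primary screen, negative modulation is detected by tracking calcium flux after an EC80 dopamine challenge in inducible HEK293 T-REx D2 cells preexposed to test compound for 180 s.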

Chain of D(2) dopamine receptor (Homo sapiens) (P14416 whole entry, looked up): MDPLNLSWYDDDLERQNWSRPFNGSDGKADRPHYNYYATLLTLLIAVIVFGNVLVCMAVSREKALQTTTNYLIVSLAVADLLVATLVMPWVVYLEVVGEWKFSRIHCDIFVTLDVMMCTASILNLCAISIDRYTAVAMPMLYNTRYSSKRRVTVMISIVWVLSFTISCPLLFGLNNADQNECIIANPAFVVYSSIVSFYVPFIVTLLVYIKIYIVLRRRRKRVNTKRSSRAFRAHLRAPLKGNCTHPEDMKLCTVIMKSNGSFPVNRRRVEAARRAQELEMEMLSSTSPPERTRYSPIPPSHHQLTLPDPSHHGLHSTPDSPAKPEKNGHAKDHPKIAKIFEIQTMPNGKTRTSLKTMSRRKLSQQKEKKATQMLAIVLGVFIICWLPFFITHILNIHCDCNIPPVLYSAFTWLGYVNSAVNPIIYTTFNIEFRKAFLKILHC

Structure (SMILES) | inhibition
CCOc1ccc(S(=O)(=O)N2CCCCC2)cc1NC(=O)CN1CCCC1c1cccs1 (stereo not given) | 19.6%
COc1ccccc1OCCNC(=O)C(CCSC)NC(=O)COc1ccccc1 (stereo not given) | 0.971%
COc1ccc(C(C)(C)C)cc1NC(=O)CCN1C(=O)C2CCCCC2C1=O (stereo not given) | 11.5%
CCN(CC(=O)Nc1ccccc1C(=O)NC1CC1)Cc1cccs1 | 0.568%
CN1CCN(S(=O)(=O)c2ccc(N3CCN(c4ccccc4O)CC3)c([N+](=O)[O-])c2)CC1 | 6.91%
Cc1ccc(N(C(=O)CC2NC(=O)NC2=O)C2(C(=O)NC3CCCC3)CCCCC2)cc1 (stereo not given) | -9.9%
COC(=O)c1cccc(NC(=O)CN2CCC(NC(=O)c3cc(OC)c(OC)c(OC)c3)CC2)c1 | -8.24%
CC1CCCCC1NC(=O)COC(=O)Cc1ccc(Cl)cc1 (stereo not given) | -14.4%
COc1cccc(OCc2cc(C(=O)N3CCN(C(=O)c4ccco4)CC3)no2)c1 | -3.13%
COc1cc(/C=N/NC(=O)Cc2ccccc2)cc(OC)c1OC | 1.38%
COc1ccc(C(=O)NCc2ccc(Cl)cc2)cc1S(=O)(=O)N1CCCC1 | -28.1%
COc1ccccc1/C=C/CN1CCC(CO)(Cc2ccccc2)CC1 | 53.2% (active)
COc1ccccc1N1CCN(Cc2cc(OC)c3c(c2)OCO3)CC1 | 85.7% (active)
COc1ccc(C(=O)NC2CC2)cc1OC1CCN(Cc2ccc(SC)cc2)CC1 | 2.51%
S=C(NCc1ccco1)NCc1ccccc1Cl | -9.44%
CC(CCN1CCN=C1N(C)C)c1ccccc1 (stereo not given) | 8.97%
CC(=O)c1cnc(-c2ccccc2)s1 | -11.4%
C=CCN(c1ccc(C(=O)Nc2cc(C)cc(C)c2)cc1)S(C)(=O)=O | -5.69%
O=C1/C(=C/c2ccc(F)cc2)SC(=S)N1CCCC(=O)N1CCCCC1CCO (stereo not given) | 31.6% (active)
O=C(c1ccc(Cl)cc1)c1ccc(OCC(O)CN2CCCCC2)cc1 (stereo not given) | 11.7%
Cc1ccc(Cl)cc1NC(=O)COC(=O)C1CCCCC1 | -6.03%
CCOc1ccc(NC(=O)CN(C)C(=O)CCSc2ccc(F)cc2)cc1OCC | -8.24%
Cc1cccc(-n2c(Cc3cc(=O)[nH]c(=O)[nH]3)nnc2SCC(=O)Nc2cccc(C(F)(F)F)c2)c1 | 36.6% (active)
CCOC(=O)N1CCN(C(=O)c2cc3c(-c4ccc(Cl)cc4)nn(C)c3s2)CC1 | 5.45%

Structure (SMILES) | inhibition
COc1ccc(NC(=S)Nc2ccccc2Cl)cn1 | 40.5% (active)
N=C1C(c2nc3ccccc3s2)=C(O)CN1NC(=O)c1ccc([N+](=O)[O-])cc1 | 42.3% (active)
Cc1ccc(C(=O)CN2C(=O)NC3(CCOc4ccccc43)C2=O)s1 (stereo not given) | -0.39%
CCOC(=O)CNC(=O)CSc1nnc(-c2cccc(OC)c2)n1CC | -19.1%
CN(CCOc1ccccc1)C(=O)c1cc(-c2ccco2)nc2ccccc12 | 3.66%
CC1CCCN(CCOCCOc2ccccc2-c2ccccc2)C1 (stereo not given) | 80.4% (active)
Cc1ccc(CC(=O)N(C)CC(=O)N(CC(C)C)c2c(N)n(CC(C)C)c(=O)[nH]c2=O)cc1C | 15%
O=C(Nc1cccc(-c2cscn2)c1)C1CCN(Cc2ccsc2)CC1 | 48.1% (active)
CCOc1ccc(C(=O)CCC(=O)NC2=NCCS2)cc1 | -11.7%
O=C(CSc1cccc[n+]1[O-])c1ccc(Cl)cc1 | 11.7%
CC(C)(O)C#Cc1ccc(CN2CCC(CO)(CCc3ccccc3)CC2)cc1 | 14.6%
Cc1ccc(C(=O)OCC(=O)NCc2cc(C)c(O)c(C)c2)cc1S(=O)(=O)N1CCCCC1 | 14.2%
O=C(CSc1nc(C2CC2)nc2ccccc12)Nc1cccc(O)c1 | 6.46%
Cc1ccc2oc(=O)c3cnn(CC(=O)N4CCCCCC4)c3c2c1 | -0.561%
CC1CCCCC12NC(=O)N(CC(=O)Nc1ccc(S(=O)(=O)Nc3ncccn3)cc1)C2=O (stereo not given) | 14.7%
O=C(c1ccc2c(c1)OCCO2)C1CCN(S(=O)(=O)c2cccc(F)c2)CC1 | 61.3% (active)
Nc1nnc(SCC(=O)NCC(=O)Nc2ccc(F)c(F)c2F)s1 | 17.4%
O=C(CCc1c[nH]c2ccccc12)NCCOc1ccccc1 | 12.3%
COCCN(C(=O)CC1CCCCC1)c1c(N)n(CC(C)C)c(=O)[nH]c1=O | -47.9%
Cc1cccc(NC(=O)C2CCCN(C(=O)NCc3ccccc3)C2)c1C (stereo not given) | -14.3%
Cc1ccsc1C(C(=O)NC1CCCCC1)N(C(=O)Cc1cccs1)C1CC1 (stereo not given) | 2.03%
Cc1ccc(COC(=O)CN2C(=O)NC3(CCCC3)C2=O)cc1 | -1.94%
OC(COc1ccc2c(c1)CCC2)CN1CCN(c2cccc(Cl)c2)CC1 (stereo not given) | 39.2% (active)
Cc1ccc2oc(=O)c3cnn(CC(=O)N4CCN(c5ccccn5)CC4)c3c2c1 | -21.9%

Structure (SMILES) | inhibition
CCc1sc(C(=O)N2CCN(CC(=O)Nc3cccc(F)c3)CC2)cc1C | 22.4%
CC(C)CN(C(=O)CSc1nncn1C)C1CCS(=O)(=O)C1 (stereo not given) | -28.1%
COC(=O)[C@@H](NC(=O)Nc1cc(Cl)ccc1C)C(C)C | 18.4%
CC(=O)Nc1ccc(NC(=O)COC(=O)c2ccccc2C(=O)c2ccccc2)cc1 | 11.9%
CCCSc1ncccc1C(=O)O | -16.5%
COc1ccc(S(=O)(=O)N2CCN(CC(=O)N3c4ccccc4CC3C)CC2)cc1OC (stereo not given) | -15.7%
CCN1CCCC1CNC(=O)c1cc2c(=O)n(C)c3ccccc3c2n1C (stereo not given) | -1.94%
COCCNCCOCCOc1cccc(OC)c1 | -3.27%
COc1cc(CN2CCCN(C)CC2)c([N+](=O)[O-])cc1OC | 24.2%
Cc1cc(C(=O)Nc2nnc(C3CC3)s2)c(C)s1 | 3.85%
Cc1cccc(NC(=O)CCN2CC(C)CC(C)C2)c1 (stereo not given) | 4.5%
CCOC(=O)N1CCN(C(=O)COC(=O)c2cccc(S(C)(=O)=O)c2)CC1 | -13.9%
CC(=O)Nc1ccc(-c2csc(NC(=O)Nc3ccccc3)n2)cc1 | 0.929%
CCn1c(C)nc2c1C(=O)c1ccccc1C2=O | 34.8% (active)
CCOc1ccc(CC(=O)NC2CCN(Cc3ccccc3)CC2)cc1 | 7.65%
Cc1cc(NC(=O)COc2ccc([N+](=O)[O-])cc2)no1 | -5.38%
COC(=O)C1=C(C)NC2=C(C(=O)c3ccccc32)C1c1ccc(-c2ccc(C(=O)O)cc2)o1 (stereo not given) | 54.8% (active)
OCCC1CN(Cc2ccccc2-c2ccco2)CCN1Cc1ccsc1 (stereo not given) | -17.4%
Cc1ccc(C(C)(C)C)c(OCCCCN2CCCC2)c1 | 31% (active)
CCOc1ccc(NC(=O)CN(C)C(=O)CSc2ccccc2)cc1OCC | 13.7%
O=C(c1ccc(=O)[nH]c1)N(Cc1ccco1)C1(C(=O)NC2CCCCC2)CCCCC1 | 37.6% (active)
Cc1ccc2cc(CCNC(=O)c3ccc4c(c3)OCO4)c(=O)[nH]c2c1 | -22%
O=C(c1c(F)cccc1F)N1CCN(S(=O)(=O)c2ccc3c(c2)OCCO3)CC1 | 8.79%
CC1(C)O[C@@H]2[C@H](O1)[C@@H](CO)O[C@H]2n1c(N2CCCCC2)nc2c(N)ncnc21 | 15.7%

Structure (SMILES) | inhibition
CCC(C)N(C(=O)CSc1nnnn1-c1ccccc1OC)C1CCS(=O)(=O)C1 (stereo not given) | -18.8%
COc1cccc(OC)c1OCCN1CCN(C(=O)c2ccco2)CC1 | 63.6% (active)
Cc1ccc(-c2csc(NC(=O)C3=COCCO3)n2)cc1C | 1.39%
CC1CN(CCCOc2ccccc2-c2ccccc2)CC(C)O1 (stereo not given) | 49.7% (active)
COc1ccccc1N1CCN(CC(=O)Nc2ccnn2C2CCCC2)CC1 | 14.3%
CN(CC(=O)Nc1c(Cl)cccc1Cl)C(=O)CC1OC(=O)c2ccccc21 (stereo not given) | 4.45%
COc1ccc(NC(=O)CN(C)C(=O)c2cccc(S(=O)(=O)N3CCN(c4ccccc4)CC3)c2)cc1 | -9.07%
C=CCN1C(=O)C(O)(CC(=O)c2ccccn2)c2ccccc21 (stereo not given) | 3.67%
CNC(=O)NC(=O)C(C)N1CCN(C/C=C/c2ccccc2)CC1 (stereo not given) | 33.5% (active)
Oc1ccc(CN2CCN(c3ncccn3)CC2)cc1 | 84.3% (active)
CSCCC(NC(=O)c1ccccc1)C(=O)N1CCCCCCC1 (stereo not given) | -18.4%
COc1cc(OC)cc(-c2c(-c3ccc(F)cc3)c3cc(-c4ccc5cc[nH]c5c4)ccc3n2C)c1 | 3.65%
COc1ccc(C)cc1S(=O)(=O)Nc1cc2c3c(c1)CCC(=O)N3CCC2 | 6.3%
O=C(NCCCN1CCN(c2ccc(F)cc2)CC1)Nc1ccc([N+](=O)[O-])cc1 | 45.2% (active)
CCCC(NCC(=O)Nc1ccccc1C(=O)NC1CC1)c1ccccc1 (stereo not given) | -15.9%
CC(C)CCN1CCC(C)(NC(=O)c2ccccc2)C1=O (stereo not given) | 3.51%
O=C(Nc1ccccc1N1CCOCC1)c1ccncc1 | -22.1%
COc1ccc(CCNC(=O)COC(=O)Cc2cccc(F)c2)cc1 | 6.51%
N#CC1(NC(=O)COC(=O)Cc2n[nH]c(=O)c3ccccc23)CCCCC1 | -5.98%
Cc1ccc(N2CC(C(=O)NCCS(=O)(=O)N3CCN(c4ccccc4)CC3)CC2=O)cc1 (stereo not given) | 8.52%
Cc1nn(Cc2ccccc2)c(C)c1C(=O)NCCCN1CCCC1=O | 0.482%
COC(=O)c1ccc(CSc2ccccc2C)o1 | 34.1% (active)
COc1ccccc1N1CCN(C(=O)c2cc3c(-c4ccc(Cl)cc4)nn(C)c3s2)CC1 | 31% (active)
